The list is not random: actives were taken first. Their share in the collection is about 2.4%.
FEN1 inh: human FEN1 inhibition; P39748; Potency, µM (highest dose often 114 µM), inactives show at the top dose activity change, negative = inhibition, hits mostly inhibitors; 390,000 compounds, 0.35% hits; Recombinant FEN1 flap cleavage, fluorescence, 15 min; also: % is scaled to controls: 0 for no effect and ±100 for the full control effect; nearly all actives have a fitted effect of over 65% in size
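FEN1 at 10 nM, compound pretreatment for 15 min (room temperature), 50 nM final substrate to initiate; endpoint reads at 0 and 15 min; DMSO-only plates used as vehicle background.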
WRN helicase inh: WRN helicase (human) inhibition | Q14191 | WRN helicase unwinding, fluorescent forked duplex, kinetic | Potency, µM (doses to about 114 µM), inactives show at the highest dose activity change, negative = inhibition, most hits filed as inhibitors | 360,000 compounds, 0.46% hits; also: % is scaled to controls: 0 for no effect and ±100 for the full control effect; nearly all actives have a fitted effect of over 55% in size
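WRN at 20 nM final preincubated with compound 15 min at room temperature; reaction started with 100 nM fluorophore/quencher forked duplex oligonucleotide and 2 mM ATP final. Unwinding followed kinetically by red fluorescence (ex 525, em 598 nm).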
POLB inh: inhibitors of human DNA polymerase beta. Potency, µM (series often up to 114 µM), for the others: at the top dose activity change, negative = inhibition, hits mostly inhibitors. AID 485314. P06746. 340,000 compounds, 1.3% hits. Pol beta primer extension/strand displacement, fluorescence kinetic; also: % is scaled to controls: 0 for no effect and ±100 for the full control effect
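Homogeneous kinetic assay of primer extension and strand displacement by 10 nM Pol beta, preincubated 15 min at room temperature with compound before 50 nM substrate (final) was added. Read at 0 and 10 min; four-parameter Hill fit.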
Pol eta inh: blocks human DNA polymerase eta activity. 390,000 compounds, 1.2% hits. Q9Y253. Potency, µM (titrated, usually from 114 µM), for the others: at the top dose activity change, negative = inhibition, usual class: inhibitors. recombinant Pol eta, fluorescent DNA replication assay; also: % is scaled to controls: 0 for no effect and ±100 for the full control effect
Target sequence (Q9Y253 whole entry, looked up): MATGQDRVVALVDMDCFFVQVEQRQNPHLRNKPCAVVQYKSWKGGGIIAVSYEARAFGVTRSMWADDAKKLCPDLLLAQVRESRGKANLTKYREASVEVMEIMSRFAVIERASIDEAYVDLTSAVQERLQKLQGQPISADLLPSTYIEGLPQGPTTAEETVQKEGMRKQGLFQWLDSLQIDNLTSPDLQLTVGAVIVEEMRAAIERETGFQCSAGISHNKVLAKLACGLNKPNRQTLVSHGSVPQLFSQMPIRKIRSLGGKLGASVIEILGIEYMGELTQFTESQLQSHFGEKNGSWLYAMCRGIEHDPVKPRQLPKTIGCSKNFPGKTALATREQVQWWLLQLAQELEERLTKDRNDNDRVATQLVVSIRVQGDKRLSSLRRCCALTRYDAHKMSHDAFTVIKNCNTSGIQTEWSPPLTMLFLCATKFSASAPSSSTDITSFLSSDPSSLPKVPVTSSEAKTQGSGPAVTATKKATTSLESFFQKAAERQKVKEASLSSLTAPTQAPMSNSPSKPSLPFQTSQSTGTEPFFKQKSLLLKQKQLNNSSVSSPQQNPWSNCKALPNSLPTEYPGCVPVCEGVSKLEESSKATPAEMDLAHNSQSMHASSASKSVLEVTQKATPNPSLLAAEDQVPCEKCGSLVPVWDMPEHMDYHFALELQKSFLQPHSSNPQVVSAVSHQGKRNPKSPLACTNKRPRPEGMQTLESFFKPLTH
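Fluorescent replication assay: 50 nM final substrate added after a 15 min room-temperature compound preincubation with 10 nM enzyme. Signal taken at 0 min and again at 10 min.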
Pol kappa inh: DNA polymerase kappa (human) inhibition | Q9UBT6 | purified Pol kappa, fluorescent DNA synthesis assay, 10 min | Potency, µM (series often up to 107 µM), for inactives: at the top dose activity, negative = inhibition, most hits filed as inhibitors | 400,000 compounds, 0.53% hits; also: % is scaled to controls: 0 for no effect and ±100 for the full control effect
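Pol kappa 10 nM + cpd, 15 min RT; start w/ substrate 50 nM final; fluorescence kinetic read, 0 and 10 min. Neg ctrl: buffer, no enzyme.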
POLI inh: DNA polymerase iota (human) inhibition; 390,000 compounds, 1% hits; Q9UNA4; Pol iota fluorescent replication assay, 10 min; Potency, µM (titrated, usually from 115 µM), for inactives: top-dose activity, negative = inhibition, actives largely listed as inhibitors
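Pol iota at 10 nM preincubated 15 min with compounds at room temperature; reaction started with fluorescent substrate, 50 nM final. Fluorescence read kinetically at 0 and 10 min; buffer-only wells as negative control.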
* marks the source's active call; other numbers are inactive results; ? = inconclusive; · = not tested or not shown; ! = a repeat was not active; [ ] = dose if it differs, or a comment. Calls follow the shape of the dose curve; as a rule, active = well fitted curve in the direction sought with a large enough effect; inconclusive = small, poorly fitted or top-dose-only effect, or another doubt; inactive = no such curve, though single readings can be large; an effect the other way counts as inactive or inconclusive. Potency is read from the fitted curve at half-maximal effect.

SMILES	FEN1 inh	WRN helicase inh	POLB inh	Pol eta inh	Pol kappa inh	POLI inh
CN(C)c1ccc(C=c2c3ccccc3n3c2cc(-c2ccccc2)[n+]3C)cc1	8.91µM*	?	·	?	-24.5%	?
CCn1c2ccccc2c2cc(/C=N/NC(=O)c3ccncc3)ccc21	?	-6.8%	15.8µM*	?	-28.9%	73.6%
CC1=C(CCC(=O)O)c2cc3nc(cc4[nH]c(cc5[nH]c(cc1n2)c(C)c5C(C)O)c(C)c4C(C)O)C(C)=C3CCC(=O)O (centres undefined)	·	·	·	·	20µM*	·
CCOC(=O)C1=C(C)N=c2s/c(=C\c3ccc(OCC(=O)O)cc3)c(=O)n2C1c1ccccc1 (centres undefined)	-23.3%	?	-21.7%	?	-13.8%	52.5%
Cc1cccc(CCNC(=O)CN(c2ccc(C(C)C)cc2)S(=O)(=O)c2c(C)nn(C)c2C)c1	10.1%	·	-1.2%	-9.7%	-8.6%	7.1%
Cc1ccc(/C=C2\SC(=S)N(C(Cc3ccccc3)C(=O)O)C2=O)cc1 (centres undefined)	3.9%	-7.4%	89.1µM*	79.4µM*	-2.4%	10.8%
COc1cccc(-c2ccc3ncnc(NCc4ccc(OC)cc4OC)c3c2)c1	·	·	·	·	-2.7%[60.1 µM]	·
O=C(NNC(=O)c1ccc(NC(=O)c2ccccc2)cc1)c1ccccc1	0.0%	-15.2%	79.4µM*	-8.8%	-9.2%	?
Cc1cc(C)n(-c2nc(C)c(C)c(=O)n2CC(=O)Nc2ccc([N+](=O)[O-])cc2)n1	-10.7%	·	-6.1%	6.5%	-8.1%[60.1 µM]	-4.5%
O=C(CSc1ccccn1)Nc1ccc2ccccc2c1	·	·	-14.1%	·	·	·
CCOc1ccc2[nH]c(=O)c(CN(Cc3ccco3)Cc3nnnn3Cc3ccccc3)cc2c1	-5.7%	-18.6%	-17.8%	-9.0%	-12.0%	-15.7%
COc1ccc(-c2cc(C(=O)O)c(C)o2)cc1OC	8.0%	4.0%	7.3%	5.6%	3.6%	14.2%
CCOC(=O)C(=Cc1ccc(N(C)C)cc1)C(=O)c1ccccc1	·	-12.4%	·	·	·	·
COc1ccc(OC)c(NC(=O)CSC2=C(C#N)C(c3ccco3)C3=C(CCCC3=O)N2)c1 (centres undefined)	1.9%	-14.0%	28.3%	-12.7%	-19.2%	71.9%
Oc1cc(O)c2c(c1)O[C@H](c1ccc(O)c(O)c1)[C@H](O)C2	14.8%	-6.2%	3.2%	-5.9%	89.1µM*!	89.1µM*
O=C(O)c1ccccc1NS(=O)(=O)c1ccc(NN=Cc2cccc(Cl)c2)c([N+](=O)[O-])c1	?	?	·	20µM*	-28.3%	?
Cc1cc2nc(-c3ccc(SCC(=O)Nc4ccc5c(c4)OCCO5)nc3)[nH]c2cc1C	-12.2%	-21.9%	?	-18.1%	-23.3%	?
OCCN1CCN(c2cc(-c3ccccc3)c3ccccc3n2)CC1	-3.3%	79.4µM*	-5.9%	-17.8%	-12.3%	-7.5%
O=[N+]([O-])c1ccc(Cl)c(-c2ccc(/C=N/c3c(-c4ccco4)nc4ccccn34)o2)c1	-1.0%	-30.5%	50.1µM*	-21.8%	-12.5%	?
CC(C)CC(CSc1ccc(Br)cc1)N1CCN(CC(C)C)CCC1=O (centres undefined)	2.6%	·	·	·	-7.2%	-4.5%
CC(=O)c1ccc(N2CCN(C(=O)CCc3nnc4n(C)c(=O)c5sccc5n34)CC2)cc1	-5.2%	·	5.7%	3.7%	-4.6%	12.5%
CC1=CC(c2ccccc2)n2nc(N3C(=O)CCC3=O)nc2N1 (centres undefined)	7.1%	8.6%	9.3%	-6.7%	-8.0%	20.9%
CCOc1cc(/C=C2\CN(C)C/C(=C\c3ccc(O)c(OCC)c3)C2=O)ccc1O	-6.7%	3.4%[11.6 µM]	20.1%	44.7µM*	-25.9%	?
O=C(N/N=C/c1c[nH]c2ccccc12)c1sc2ccccc2c1Cl	-22.4%	-15.7%	0.5%	-11.5%	-19.1%	139.1%
Fc1ccc(C[n+]2csc3ccccc32)cc1	1.2%	56.2µM*	61.5%	-10.5%	-11.7%	4.2%
SMILES	FEN1 inh	WRN helicase inh	POLB inh	Pol eta inh	Pol kappa inh	POLI inh
O=C(Cn1ncc2c3ccccc3n(Cc3cccc(Cl)c3)c2c1=O)NC1CCCCCC1	1.4%	·	12.6µM*	?	-14.8%	?
COc1ccc(CNc2nc3c(-c4ccc(C)cc4)nnn3c3ccccc23)cc1	0.6%	·	21.7%	-12.3%	3.8%	40.4%
CN(C)C1CCC(CC2CCc3ccccc32)CC1 (centres undefined)	6.3%	·	·	·	-4.6%	18.1%
Cc1cc(O)c(C(c2ccc(F)cc2)N2CCCCC2)c(=O)n1Cc1ccco1 (centres undefined)	-13.5%	·	7.3%	-17.5%	-3.3%[60.1 µM]	9.1%
C#CCOCCOCCOCCNc1nc(N2CCN(C(=O)Cn3cc(CCCN=C(N)N)nn3)CC2)nc(N2CCN(C(=O)[C@H]([C@@H](C)CC)n3cc(CCCCN)nn3)CC2)n1	-4.3%	-0.8%	·	-10.3%	-7.6%	?
c1cncc(-c2nn3c(Cn4nnc5ccccc54)nnc3s2)c1	-3.4%	-7.8%	10.3%	-0.8%	-14.9%	-18.1%
CC(NS(=O)(=O)c1ccc(Br)cc1)C(=O)NCc1ccco1 (centres undefined)	0.8%	-0.5%	-12.4%	7.0%	-17.9%	8.2%
COc1ccc(/C=C2\CCn3c2nc2cc(C(=O)O)ccc2c3=O)cc1OC	-3.7%	?	7.4%	-20.8%	4.3%	-19.7%
CCCn1c(=O)c2ccccc2n2c(SCCNCCO)nnc12	16.0%	6.5%	0.159µM*	-16.5%	-5.9%	-24.5%
CCOc1ccc(-c2nnc(SCC(=O)c3ccc(Br)cc3)n2-c2ccccc2)cc1	9.9%	·	-14.9%	-6.4%	-22.3%	?
O=C(C#Cc1ccccc1)c1ccccc1	·	44.7µM*	·	-4.5%	·	·
CCCNC(=O)c1ccc(-c2nc3ccccc3s2)s1	4.9%	-16.3%	15.8µM*	?	-10.0%	?
CN1C(=O)S/C(=C/c2cccn2-c2cccc(C(=O)O)c2)C1=O	-21.7%	-6.3%[11.6 µM]	?	50.1µM*	-31.9%	?
O=C1CCCC2=C1C(c1cccs1)Nc1ccc3ncccc3c12 (centres undefined)	1.6%	-1.9%	?	-9.4%	-4.0%	38.8%
O=C(CSc1nc2ccccc2c(=O)n1Cc1ccc(C(=O)NC2CC2)cc1)NCc1ccco1	4.2%	-1.4%[11.6 µM]	79.4µM*	?	-34.5%	?
COc1ccc(-c2csc(/C(C#N)=C\c3ccc(O)c([N+](=O)[O-])c3)n2)cc1OC	-32.1%	?	-11.4%	8.0%	-8.8%	-7.7%
Cc1c(NC(=O)C(C)OC(=O)c2cccnc2)c(=O)n(-c2ccccc2)n1C (centres undefined)	-7.4%	-0.4%	6.0%	-5.7%	-6.2%	58.8%
